Screening data: PubChem, Broad Institute
PglD DTNB: C. jejuni PglD acetyltransferase inhibitors, primary screen, biochemical, DTNB colorimetric, single point | UDP-N-acetylbacillosamine N-acetyltransferase PglD (Campylobacter jejuni) | purified PglD enzyme, DTNB colorimetric CoA detection | inhibition, % at 12.5 µM | 360,000 tested, 0.098% active | AID 602405, 2012; in the data active = inhibition above about 16%, passing the limit was not always enough
DENV2 CPE rescue: inhibitors of DENV2 cytopathic effect, primary screen, cell-based, plate reader, single concentration. AID 651640, 2012. 350,000 tested, 1.7% active. CPE inhibition, % at 9.99 µM. DENV2-infected cells, cytopathic effect rescue; in the data active = CPE inhibition above about 20%, passing the limit was not always enough; tested in BHK-21 cells;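 note: 0% = median of neutral control wells and 100% = median of positive control wells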
Rtt109 Vps75: inhibitors of C. albicans Rtt109/Vps75 HAT, primary screen, biochemical, ThioGlo CoA-SH fluorescence, plate reader | Histone acetyltransferase RTT109 (Candida albicans (strain SC5314 / ATCC MYA-2876)), … | purified Rtt109/Vps75, 4 h | inhibition, % at 34.9 µM | 330,000 tested, 0.16% active | AID 540336, 2011;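 active = inhibition of at least 50% in every replicate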
Target sequence (Q5AAJ8 whole entry, looked up): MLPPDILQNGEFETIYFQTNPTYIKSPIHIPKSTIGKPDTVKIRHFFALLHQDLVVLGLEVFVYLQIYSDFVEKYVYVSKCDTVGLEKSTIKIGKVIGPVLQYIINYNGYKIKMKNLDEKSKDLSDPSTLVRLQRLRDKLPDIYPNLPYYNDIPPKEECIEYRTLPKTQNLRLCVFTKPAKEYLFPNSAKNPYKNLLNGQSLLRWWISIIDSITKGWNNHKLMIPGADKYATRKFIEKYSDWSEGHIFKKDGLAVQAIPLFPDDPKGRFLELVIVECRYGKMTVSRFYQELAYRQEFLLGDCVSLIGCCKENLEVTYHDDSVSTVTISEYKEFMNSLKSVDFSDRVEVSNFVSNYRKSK
N-glyco inh: increase of ERlucT glycosylation luciferase signal, primary screen, N-linked glycosylation inhibitor project, D54 ERlucT cells, luminescence, set 2; 360,000 tested, 0.23% active; reporter increase, % at 12.5 µM; AID 588692, 2011; D54 ERlucT glycosylation luciferase reporter, 24 h; percent of 100 nM tunicamycin response;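 active = mean luciferase reporter signal, scaled so untreated is 0 and the glycosylation-blocking control 100, at or above a set limit in every replicate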;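 note: luciferase carries N-glycosylation sites so blocking glycosylation raises the light; 0% = median of neutral control wells and 100% = median of 100 nM tunicamycin wells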
Active calls of the source: *; ? = inconclusive; · = not tested or not shown; ! = not confirmed by another sample. Shown is part of a subset that was picked to be rich in hits.

SMILES	PglD DTNB	DENV2 CPE rescue	Rtt109 Vps75	N-glyco inh
COc1cccc(C(=O)NNC(=O)CCC(=O)O)c1	·	-4	54*	0
C[C@H]1CN([C@@H](C)CO)C(=O)Cc2cc(NS(C)(=O)=O)ccc2O[C@@H]1CN(C)S(=O)(=O)c1cn(C)cn1	1	·	·	·
O=C1NC(Cc2ccccc2)c2nc3ccc(Cl)cc3c(=O)n2-c2ccccc21 (centres undefined)	·	68*	·	·
COCC(=O)N1CC2(C1)[C@H](c1ccc(C3=CCCC3)cc1)[C@@H](CO)N2C(=O)COC	·	2	·	·
CCCC#Cc1ccc2c(c1)O[C@H](CN(C)C(=O)COC)[C@@H](C)CN([C@H](C)CO)S2(=O)=O	-2	23*	·	·
COc1ccc(NC(=O)Nc2ccc3c(c2)C(=O)N([C@H](C)CO)C[C@H](C)[C@@H](CN(C)C(=O)NC2CCCCC2)O3)cc1	-1	39*!	3	1
COc1ccccc1S(=O)(=O)N[C@H]1C=C[C@@H](CC(=O)NCc2cccc(F)c2)O[C@H]1CO	3	23*	·	·
C[C@H]1CN([C@@H](C)CO)S(=O)(=O)c2ccc(Br)cc2O[C@H]1CN(C)C(=O)CN(C)C	-5	38*!	·	3
C[C@H](CO)N1C[C@H](C)[C@H](CN(C)S(=O)(=O)c2cccs2)Oc2ccc(NC(=O)Nc3ccccc3)cc2CC1=O	-2	-6	·	·
C[C@@H]1CCCCO[C@H](CN(C)Cc2ccncc2)[C@H](C)CN([C@@H](C)CO)C(=O)c2cc(NS(=O)(=O)c3ccccc3)ccc2O1	1	33*	·	·
COCC#Cc1ccc2c(c1)O[C@@H](CN(C)C(=O)C1CCC1)[C@@H](C)CN([C@@H](C)CO)S2(=O)=O	1	-11	·	·
CNC(=O)C[C@@H]1CC[C@H]2[C@H](COc3ccc(NC(=O)Nc4ccccc4)cc3C(=O)N2C)O1	0	?	·	·
CCCC(=O)Nc1ccc2c(c1)C(=O)N(C)C[C@@H](OC)[C@H](C)CN(C(=O)c1ccccc1F)[C@@H](C)CO2	0	44*	·	·
O=C(C[C@@H]1CC[C@@H]2[C@H](COC[C@H](O)CN2C(=O)c2ccccc2F)O1)N1CCN(c2ccccc2)CC1	1	6	·	·
COc1cc(-c2cc3nc(NCCc4ccncc4)ccn3n2)cc(OC)c1OC	-1	-3	·	28*
C[C@@H]1CN([C@@H](C)CO)C(=O)Cc2cc(NC(=O)Nc3ccc(C(F)(F)F)cc3)ccc2O[C@H]1CN(C)S(=O)(=O)c1cccs1	1	35*	·	·
CO[C@@H]1CN(C)C(=O)c2ccc(NC(=O)CC(F)(F)F)cc2OC[C@H](C)N(C(=O)C2CCOCC2)C[C@H]1C	·	-2	·	·
C[C@H](CO)N1C[C@H](C)[C@@H](CN(C)Cc2ccc(C(=O)O)cc2)OCCCC[C@H](C)Oc2ccc(NC(=O)Nc3ccc(C(F)(F)F)cc3)cc2C1=O	-2	-6	·	·
O=C(NCCN1CCC(n2c(=O)[nH]c3ccccc32)CC1)c1ccccc1	·	20*	·	·
CN1CCN(C(=O)C[C@@H]2CC[C@@H]3[C@H](COC[C@@H](O)CN3Cc3ccc4c(c3)OCO4)O2)CC1	0	100*	·	·
Cc1noc(C)c1NC(=O)N(C)C[C@H]1Oc2ccc(NC(=O)NC3CCCCC3)cc2CC(=O)N([C@@H](C)CO)C[C@@H]1C	10	-3	·	·
COc1cc(C(=O)NC2CCN(C)CC2)ccc1Nc1ncc2c(n1)N(C1CCCC1)CCC(=O)N2C(C)C	-2	·	?	59*
COc1ccc2c3c([nH]c2c1)[C@H](CO)N(C(=O)CC1CC1)CC31CCN(Cc2cccnc2)CC1	·	15	·	·
C[C@@H]1CN([C@H](C)CO)C(=O)c2cc(NC(=O)NC3CCCCC3)ccc2O[C@@H]1CN(C)Cc1ccncc1	3	30*	·	·
CCCC[n+]1c(C)sc2ccc(C)cc21	·	1	4	0
SMILES	PglD DTNB	DENV2 CPE rescue	Rtt109 Vps75	N-glyco inh
C[C@@H]1CCCCO[C@@H](CN(C)Cc2ccc(C(=O)O)cc2)[C@@H](C)CN([C@@H](C)CO)C(=O)c2cc(NC(=O)C3CCCCC3)ccc2O1	5	38*	·	·
O=C(N[C@@H]1CC[C@@H](CCNC(=O)C2CCCC2)O[C@@H]1CO)c1ccncc1	-2	-1	·	·
Cc1cc(C)c(C(=O)NC2CCCc3c2cnn3-c2ccc(C)c(C)c2)c(=O)[nH]1 (centres undefined)	-3	106*	3	-1
C[C@H]1CN([C@@H](C)CO)C(=O)c2cc(NC(=O)Cn3cnnn3)ccc2O[C@@H]1CN(C)S(C)(=O)=O	-1	?	·	·
O=C1C(=C2CCc3ccccc32)Cc2ccccc21	-1	-4	·	-2
O=C(NC1CCCc2c1cnn2-c1ccccc1F)c1ccncc1 (centres undefined)	-2	25*	·	-3
CC(=O)Nc1cccc(-c2cc3c(c4c2ccn4C)C2CCC3O2)c1 (centres undefined)	3	-1	·	6
CNc1nc(N)c([N+](=O)[O-])c(NCc2ccccc2)n1	3	76*	-6	2
COc1ccccc1CN(C)C(=O)c1cccc(S(=O)(=O)N2CCCc3ccccc32)c1	-4	81*	0	-5
Cc1ccc(C)c(OCCCCN2CCCCC2)c1	-9	55*	-3	-1
C[C@@H]1CCCCO[C@@H](CN(C)Cc2ccccc2)[C@@H](C)CN([C@@H](C)CO)C(=O)c2cc(NC(=O)C3CCCCC3)ccc2O1	1	27*	·	·
C[C@@H]1CN([C@H](C)CO)C(=O)c2cc(-c3ccc(C#N)cc3)cnc2O[C@@H]1CN(C)C(=O)c1cccnc1	0	2	·	·
O=C(N[C@H]1CC[C@H](CCNC(=O)C2CCCC2)O[C@@H]1CO)c1ccncc1	-3	25*	·	·
CC(=O)Nc1ccc2c(c1)C(=O)N(C)[C@H]1CC[C@H](CC(=O)Nc3cccc(C(C)C)c3)O[C@@H]1CO2	2	108*	·	·
CCC(CC)c1ncc[nH]1	7	-3	1	-1
COc1ccc(CCNC(=O)CN2C(=O)NC3(CCCCC3)C2=O)cc1	-1	1	-6	1
CC(=O)Nc1ccc(NC(=O)CSc2ccc(-c3cccnc3)nn2)cc1	0	2	-5	1
COCC(=O)N(C)C[C@@H]1Oc2ncc(C#Cc3ccc(OC)cc3)cc2C(=O)N([C@@H](C)CO)C[C@H]1C	0	68*	·	·
